What was measured:
Experiment in all cases: PBM binding z-score (relative to random genomic background probes); higher = stronger binding; sequences stand for … in GC…GCGATTGACAGCGTAGAATGAAGG
[1] = system: FXR:RXRa (NR concentration 270 nM, RXRa partner concentration 90 nM)
In short: (§1)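 Scanned fluorescence from custom Agilent 4×180K protein-binding microarrays was regression-normalized. Binding z-scores use random background probes as reference. Ligand-free nuclear receptor dimers were incubated on the arrays for 1 h and detected with antibodies against each partner (one per run).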

[2] = system: LXRa:RXRa (NR concentration 270 nM, RXRa partner concentration 90 nM)
In short: as §1

[3] = system: LXRa homodimer (NR concentration 270 nM)
In short: as §1

[4] = system: LXRb:RXRa (NR concentration 270 nM, RXRa partner concentration 90 nM)
In short: as §1

[5] = system: LXRb homodimer (NR concentration 270 nM)
In short: as §1

[6] = system: PPARa:RXRa (NR concentration 270 nM, RXRa partner concentration 90 nM)
In short: as §1

[7] = system: PPARg:RXRa (NR concentration 180 nM, RXRa partner concentration 90 nM)
In short: as §1

[8] = system: PPARg:RXRa 270nM:90nM, anti-RXR (NR concentration 270 nM, RXRa partner concentration 90 nM)
In short: as §1

[9] = system: PPARg:RXRa 30nM:10nM, anti-RXR (NR concentration 30 nM, RXRa partner concentration 10 nM)
In short: as §1

[10] = system: PPARg:RXRa 90nM:30nM, anti-RXR (NR concentration 90 nM, RXRa partner concentration 30 nM)
In short: as §1

[11] = system: PPARg:RXRa DBDmut IVT, anti-RXR (DBD mutation: RXRa K156A/R161A, NR concentration 270 nM, RXRa partner concentration 90 nM)
In short: as §1

[12] = system: PPARg:RXRa IVT, anti-PPARg (NR concentration 270 nM, RXRa partner concentration 90 nM)
In short: as §1

[13] = system: PPARg DBDmut:RXRa IVT, anti-PPARg (DBD mutation: PPARg1 K132A/R137A, NR concentration 270 nM, RXRa partner concentration 90 nM)
In short: as §1

[14] = system: PPARg DBDmut IVT, anti-PPARg (DBD mutation: PPARg1 K132A/R137A, NR concentration 270 nM)
In short: as §1

[15] = system: PPARg homodimer (NR concentration 180 nM)
In short: as §1

[16] = system: PXR:RXRa (NR concentration 270 nM, RXRa partner concentration 90 nM)
In short: as §1

[17] = system: PXR homodimer (NR concentration 270 nM)
In short: as §1

[18] = system: RARa:RXR (NR concentration 270 nM, RXRa partner concentration 90 nM)
In short: as §1

[19] = system: RARa homodimer (NR concentration 270 nM)
In short: as §1

[20] = system: RARb:RXRa (NR concentration 270 nM, RXRa partner concentration 90 nM)
In short: as §1

Sequence | PBM binding z-score [1] | PBM binding z-score [2] | PBM binding z-score [3] | PBM binding z-score [4] | PBM binding z-score [5] | PBM binding z-score [6] | PBM binding z-score [7] | PBM binding z-score [8] | PBM binding z-score [9] | PBM binding z-score [10] | PBM binding z-score [11] | PBM binding z-score [12] | PBM binding z-score [13] | PBM binding z-score [14] | PBM binding z-score [15] | PBM binding z-score [16] | PBM binding z-score [17] | PBM binding z-score [18] | PBM binding z-score [19] | PBM binding z-score [20]
TCTATTCGTTGATTAGGGCAACCGAAACAGCGGA | 0.77 | 0.642 | -0.323 | 0.409 | 0.94 | 0.827 | 0.127 | 1.93 | 3.6 | 2.72 | 1.61 | 1.69 | 1.2 | 0.685 | 0.326 | 0.454 | 0.0175 | 0.417 | -0.0226 | 0.637
GCTATTAGTAGAAAGGGCAACCGAATGATTCTCG | -0.219 | 0.182 | -0.00158 | 0.187 | -0.195 | 1.42 | 2.17 | 3.71 | 1.81 | 3.54 | 0.164 | 0.803 | 0.319 | 0.449 | 1.28 | 0.256 | -0.0739 | 0.703 | 1.09 | 1.96
GGTAGCAGGCCATTTGGGTCACTCAATGACGGGC | 0.428 | 0.0822 | -0.186 | 0.118 | -0.593 | 1.49 | 0.828 | 0.694 | -0.356 | 0.275 | 0.966 | 2.81 | -0.125 | -0.507 | 0.75 | 0.505 | -0.0413 | 0.741 | -0.36 | 1.75
CTACCCAGGTGAACAAGGTCGTTGATTACTATTC | 0.858 | 0.806 | 0.13 | 1.4 | -0.485 | 1.99 | 0.957 | 0.672 | 0.076 | 0.194 | 1.84 | 2.27 | 0.299 | -0.0404 | 0.541 | 2.03 | 0.96 | 1.61 | 0.91 | 1.29
TCGAGTAGGTTACCAATGGGGTATTCAGCTTTCT | 0.116 | 0.749 | -0.345 | 0.847 | -0.514 | 0.988 | 0.229 | 1.14 | 1.34 | 1.28 | 3.18 | 2.46 | -0.47 | -0.0236 | -0.0597 | 0.05 | -0.757 | 0.339 | -0.642 | 0.76
CCGACTGGGGCAAGGTTGCCATAACGCACAGCCA | -0.306 | -0.375 | -0.461 | -0.29 | -1.05 | 0.601 | 1.87 | 2.77 | 0.553 | 2.2 | 2.66 | 2.53 | -0.344 | -1.02 | 0.0482 | -0.535 | -0.379 | -0.46 | -0.394 | 0.641
ACAGACAGGGGAGTGAAGGTAACTCAGCTGGACG | 0.0883 | 0.0557 | -0.294 | 0.312 | 0.211 | 0.211 | 0.82 | 0.301 | -0.0675 | 0.442 | -0.166 | -0.191 | 0.22 | -0.386 | 0.229 | -0.136 | 0.147 | -0.342 | 0.313 | 0.21
TCAGCTAGGTCAGTTGGTCAGCTAACGAGCTGCC | 0.695 | 0.358 | -0.597 | 0.201 | -0.435 | 1.22 | 0.615 | 1.71 | 1.93 | 1.94 | 2.84 | 2.65 | -0.243 | 0.225 | -0.166 | 0.0327 | -1.06 | 0.304 | -0.936 | 3.31
AATACAGGGCCACTAGGCCAGAGTAGGTACGAAT | -0.165 | -0.349 | -0.323 | -0.572 | -0.877 | 0.171 | 1.13 | 0.532 | 0.0485 | 0.00605 | 1.33 | 2.42 | 0.705 | 0.0878 | 0.246 | -0.239 | -0.266 | -0.268 | 0.415 | 0.772
